Bioassay records from PubChem BioAssay.
p53 reactivator – qHTS assay for re-activators of p53 using a Luc reporter; Potency, µM (highest dose often 92.2 µM), inactives show at the top dose activity change, positive = activation, hits mostly activators; H1299 p53-A138V BP100-luciferase reporter, luminescence, 24 h; hit rate 0.063% among 320,000; note: potency is the fitted concentration of half-maximal effect; % of control where 0% means no effect; nearly all actives have a fitted effect of over 45% in size
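p53-null H1299 cells stably carrying temperature-sensitive p53-A138V and a BP100-luciferase reporter were pinned with compounds (4-point, 1:5 series) and held 24 hrs at 37 deg C. Luminescence was read 10 min after detection reagent.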
ClpP mod – qHTS Assay for Activators of ClpP. purified B. subtilis ClpP, FRET peptide cleavage, 20 min. Potency, µM (titrated, usually from 57.5 µM), for the others: at the top dose activity change, negative = active. hit rate 1.9% among 340,000. AID 651965, 2013; active = well fitted falling curve with a large enough effect; inconclusive = small, poorly fitted or top-dose-only effect; inactive = no such curve, though single readings can be large or run the other way; note: potency is the fitted concentration of half-maximal effect; the source files actives as falling curves though it sought activators and does not explain the sign; nearly all actives have a fitted effect of over 65% in size
Target sequence (P80244 whole entry, looked up): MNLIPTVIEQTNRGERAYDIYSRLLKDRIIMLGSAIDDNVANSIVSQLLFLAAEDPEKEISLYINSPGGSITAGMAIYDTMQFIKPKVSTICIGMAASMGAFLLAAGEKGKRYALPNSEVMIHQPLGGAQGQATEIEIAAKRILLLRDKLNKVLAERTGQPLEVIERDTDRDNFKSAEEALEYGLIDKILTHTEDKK
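Purified B. subtilis ClpP, 10 microg/mL final in Tris/HCl pH8 with KCl, BSA, glycerol and Tween-20, cleaved an Abz/nitrotyrosine-quenched decapeptide. Fluorescence (ex 320, em 430) was read at 0 and 20 min at room temperature. Delta was normalized to 5.8 microM ADEP and DMSO/no-enzyme controls.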
LDHA inh – qHTS assay for inhibitors of human lactate dehydrogenase; L-lactate dehydrogenase A chain (Homo sapiens), P00338; purified LDHA, NADH/diaphorase-resazurin fluorescence; active compounds read low; activity change, % (values are at about 110 or 230 µM); hit rate 0.15% among 480,000; AID 1347041, 2019; in the data active = activity change below about -30%; inconclusive = mostly about -25% to -30%;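 note: plate controls were DMSO wells for no effect and wells without enzyme for full effect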
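Enzyme activity of human lactate dehydrogenase 5 (2 nM; 0.06 mM NADH, 0.2 mM pyruvate, 5 min, RT) is measured via a resazurin/diaphorase fluorescence readout of residual NADH.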
GLP1R ag – qHTS of GLP-1 Receptor Agonists. Glucagon-like peptide 1 receptor (Homo sapiens), P43220. HEK293 GLP-1R CRE-luciferase, luminescence, 4-6 h; cells express a hypersensitive GLP-1R form. Potency, µM (highest dose often 45.6 µM), for the others: at the highest dose activation, most hits filed as activators. hit rate 0.007% among 380,000. AID 624172, 2012; note: potency is the fitted concentration of half-maximal effect; % of control where 0% means no effect
Target sequence (P43220 whole entry, looked up): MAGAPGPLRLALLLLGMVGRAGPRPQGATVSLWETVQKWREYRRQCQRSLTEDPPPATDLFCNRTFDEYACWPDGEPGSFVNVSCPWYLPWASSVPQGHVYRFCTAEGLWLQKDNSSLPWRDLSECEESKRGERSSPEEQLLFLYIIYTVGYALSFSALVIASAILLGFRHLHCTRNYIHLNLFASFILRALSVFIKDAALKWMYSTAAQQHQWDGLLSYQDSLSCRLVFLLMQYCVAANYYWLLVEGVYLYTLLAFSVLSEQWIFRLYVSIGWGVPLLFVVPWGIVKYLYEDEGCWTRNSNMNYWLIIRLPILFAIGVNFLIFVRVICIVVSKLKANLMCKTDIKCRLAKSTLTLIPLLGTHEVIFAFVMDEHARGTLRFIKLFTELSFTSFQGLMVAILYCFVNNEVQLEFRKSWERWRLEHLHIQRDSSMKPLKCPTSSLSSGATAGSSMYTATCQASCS
GLP-1R inv ag – qHTS of GLP-1 Receptor Inverse Agonists (Inhibition Mode); Glucagon-like peptide 1 receptor (Homo sapiens), P43220; HEK293 GLP-1R CRE-luciferase, luminescence, 24 h; GLP-1R form is constitutively active; Potency, µM (doses to about 38.3 µM), inactives show at the top dose activity change, negative = inhibition, usual class: inhibitors; hit rate 1.6% among 410,000; note: potency is the fitted concentration of half-maximal effect; % is set by controls: 0 for no effect and ±100 for the full control effect; nearly all actives have a fitted effect of over 55% in size
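GLP-1R inverse agonism mode: basal reporter luminescence in engineered HEK293 cells measured after one day of compound exposure at 37 deg C, with a 12 min room-temperature detection step.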
GLP1R cytotox – qHTS of GLP-1 Receptor Inverse Agonists: Cytotox Screen; HEK293 cAMP-luciferase reporter cells, luminescence, 24 h; Potency, µM (highest dose often 38.3 µM), without a hit: at the highest dose activity change, negative = inhibition, hits mostly inhibitors; hit rate 0.13% among 410,000;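 note: loss of luciferase light is scored as toxicity; potency is the fitted concentration of half-maximal effect; % is set by controls: 0 for no effect and ±100 for the full control effect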
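Luminescence readout: signal drop marks cytotoxicity. Plated cells grew 12 h at 37 °C, 5% CO2, received 23 nL compound for 24 h, then got luciferase reagent, read after 12 min at RT.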
ClpP inh valid – qHTS Assay for Activators of ClpP: Hit Validation of Inhibitors. shares compounds with ClpP mod. purified B. subtilis ClpP, FRET-FV substrate cleavage, 20 min. Potency, µM (top dose mostly 57.5 µM), for the others: at the highest dose activity change, negative = inhibition, usual class: inhibitors. hit rate 40% among 470. AID 743245, 2014; note: potency is the fitted concentration of half-maximal effect; % is set by controls: 0 for no effect and ±100 for the full control effect; nearly all actives have a fitted effect of over 70% in size
* marks the source's active call; other numbers are inactive results; ? = inconclusive; · = no result given; [ ] = dose if it differs, or a comment. Sampled rows, rich in hits. Any-hit rate of the full collection: about 2.9%. Unless noted, calls come from the whole dose curve; as a rule, active = well fitted curve in the direction sought with a large enough effect; inconclusive = small, poorly fitted or top-dose-only effect, or another doubt; inactive = no such curve, though single readings can be large; an effect the other way counts as inactive or inconclusive.

SMILES	p53 reactivator	ClpP mod	LDHA inh	GLP1R ag	GLP-1R inv ag	GLP1R cytotox	ClpP inh valid
Cc1ccc2cc3cc(C(=O)N4CCN(c5ccccc5)CC4)sc3nc2c1	·	-1%	-2	-6%	-2%	5%	·
COc1ccccc1C(=O)Nc1ccc(-c2nc3ccccc3s2)c(C)c1	·	2µM*	-3	·	0%	1%	-1%
CCC1CN(CC(=O)Nc2cc(OC)c(OC)c(OC)c2)c2ccccc2S1 (configuration not stated)	·	·	47	·	·	·	·
O=C(Nc1cc(S(=O)(=O)N2CCOCC2)ccc1N1CCOCC1)c1ccc([N+](=O)[O-])s1	5%	0%	2	-5%	12%	-9%	·
O=C(COc1ccccc1F)Nc1c(C(=O)Nc2cccc(F)c2)oc2ccccc12	·	79%	5	2%	3%	8%	?
Cc1cc2nc(-c3cc(NC(=O)c4cc5ccccc5o4)ccc3Cl)oc2cc1C	·	3.2µM*	-10	·	-1%	13%	19µM*
CC(=O)Nc1cccc(NC(=O)Cn2cc(C(C)=O)c3ccccc32)c1	·	·	9	·	·	·	·
CCOC(=O)N1CCN(C(=O)Nc2ccc3oc(C)nc3c2)CC1	-4%	-2%	28	-4%	2%	6%	·
COC(=O)Oc1nsnc1N1CCOCC1	6%	-1%	-5	-1%	2%	-10%	·
COc1ccccc1NC(=O)Cn1c2ccccc2c2nc3n(c(=O)c21)CCS3	2%	3.2µM*	2	9%	-1%[0.307 µM]	0%[0.307 µM]	?
N#Cc1ccc(S(=O)(=O)N2CCN(c3nc(-c4cccnc4)nc4ccccc34)CC2)cc1	·	·	4	·	·	·	·
CCOC(=O)C1(C)C=C(Nc2ccccc2)C(=O)N1c1ccccc1 (configuration not stated)	7%	-7%	4	11%	?	-2%	·
Cc1ccnc2nc(NC(=O)c3ccco3)nn12	?	-1%	-3	1%	21%	4%	·
CCCC(C(=O)NCCC(C)C)N(Cc1ccc(OC)cc1)C(=O)c1snc(C(N)=O)c1N (configuration not stated)	8%	-20%	-2	9%	?	-5%	·
O=C(COc1ccc(C(=S)N2CCC(Cc3ccccc3)CC2)cc1)N1CCOCC1	-7%	1%	0	-1%	?	7%	·
Cc1nsc(N)c1C(=O)OCc1csc(-c2cccc(Br)c2)n1	·	·	3	·	·	·	·
Cc1ccc(C(=O)NC(=C(Cl)Cl)S(=O)(=O)c2ccc(C)cc2)cc1	17%	-10%	-1	-13%	?	?	·
Cc1cc2oc(=O)cc(CN(CC(C)C)CC(C)C)c2cc1O	·	·	6	·	·	·	·
CC1(C)CC(=O)C2=C(C1)OC(N)=C(C#N)C2c1cn(-c2ccccc2)nc1-c1ccccc1 (configuration not stated)	14%	2%	-1	2%	?	-25%	·
CCOC(=O)c1cc2n(n1)C(C(F)(F)F)CC(C)N2 (configuration not stated)	12%	60%	-3	-10%	5%	4%	0%
COc1nc(Nc2ccc(-c3nc4ccccc4o3)cc2)nc(N2CCOCC2)n1	·	8.9µM*	0	-21%	9%	-4%	19µM*
COCOCCn1cc(CN2CCS(=O)(=O)N(Cc3ccc(-c4ccc(Cl)c(Cl)c4)cc3)C(C)C2=O)nn1 (configuration not stated)	·	0%	-1	0%	11µM*	-26%	·
Cc1cc(=O)oc2cc(OCC(=O)OCC(=O)NCc3ccc4c(c3)OCO4)ccc12	-4%	199%	-7	-3%	-3%	6%	-26%
O=C(O)C1CCCCC1C(=O)Nc1nc(-c2ccc(Cl)s2)cs1 (configuration not stated)	-2%	·	-7	1%	4%	16%	·
COc1ccc(NC(=O)Cn2c(=O)c3cccn3c3ccccc32)cc1	·	51%	-3	·	6%	3%	-18%
SMILES	p53 reactivator	ClpP mod	LDHA inh	GLP1R ag	GLP-1R inv ag	GLP1R cytotox	ClpP inh valid
Cc1sc(NC(=O)CS(=O)(=O)c2ccccc2)c(C(N)=O)c1C	20%	28µM*	-3	0%	-14%	16%	·
Cc1cc(=O)oc2cc(OCC(=O)OCC(=O)Nc3ccccc3C(C)C)ccc12	9%	79%	11	-2%	0%	1%	?
COc1ccc(C2/C=C\CN(C(=O)OCc3ccccc3)CC(=O)N2Cc2ccc(F)cc2)cc1 (configuration not stated)	6%	1%	1	-5%	?	-7%	·
Cc1ccc2c(c1)c1ncnc(N3CCOCC3)c1n2C	?	36%	-3	2%	0%	10%	·
CCCOc1ccc(Cn2c(=O)sc3ccccc32)cc1	·	-1%	2	·	?	1%	·
Cc1ccc(NC(=O)c2ccc(CNS(=O)(=O)c3ccc4c(c3)C(C)(C)C(=O)N4C)cc2)cc1	·	2%	-1	·	7%	5%	·
COc1ccccc1N(CC(=O)NC1CCCCC1)S(=O)(=O)c1ccccc1	-5%	·	-5	7%	-10%	-2%	·
COc1ccc(NC(=O)CN2CCCC2)cc1	20%	-1%	-12	9%	-9%	1%	·
CC(Cc1cccs1)NC(=S)Nc1ccccc1 (configuration not stated)	21%	·	-10	27%	?	?	·
Cc1ccc(S(=O)(=O)N[C@H](C(=O)N2CCC3(O)CCCCC3C2)c2ccccc2)cc1 (some centres not stated)	-4%	-1%	-7	-1%	1%	1%	·
CC(C)C(=O)Nc1ccc(C(=O)NNC(=O)C(c2ccccc2)c2ccccc2)cc1	6%	2%	-11	-9%	0%	6%	·
COc1ccc(-c2cc3nc4n(c(=O)c3s2)CCC4)cc1	18%	106%	1	-19%	0%	-7%	1.9µM*
O=c1n(Cc2ccc(Cl)cc2)c2sc3c(c2c2ncnn12)CCCC3	2%	2.8µM*	2	18%	25%	-10%	-3%
COc1ccc(S(=O)(=O)N2CCN(CC(=O)Nc3cc(OC)cc(OC)c3)CC2)cc1	4%	66%	2	-2%	0%	8%	1%
